Source: PubChem (The Scripps Research Institute Molecular Screening Center)
LEDGF integ inh: blockers of LEDGF/p75-dependent integrase strand transfer – biochemical, TR-FRET, high throughput, primary screen; HIV-1 integrase (with human LEDGF/p75); TR-FRET IN-LEDGF/p75 DNA integration, Eu/Cy5; AID 743269, 2014; 370,000 compounds, 0.64% hits; inhibition, % at 3.7 µM;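 active = inhibition above the screen-wide mean plus 3 SD, cut at about 13% in these data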;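 also: signal is the Cy5 over europium emission ratio at 671 and 618 nm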
PLC-gamma1 inh: PLC-gamma1 enzyme inhibitors, primary screen, biochemical, fluorescence, purified enzyme | 1-phosphatidylinositol 4,5-bisphosphate phosphodiesterase gamma-1 (Homo sapiens), P19174 | fluorogenic substrate | inhibition, % at 12.2 µM | 370,000 compounds, 0.84% hits | AID 720700, 2013; in the data active = inhibition above about 9.5%
MBD2 inh: inhibitors of MBD2 binding to methylated DNA, primary screen, biochemical, TR-FRET, DNA-binding domain, human; inhibition, % at 4.4 µM; Methyl-CpG-binding domain protein 2 (Homo sapiens), Q9UBB5; MBD2 binding to methylated oligonucleotide; 370,000 compounds, 0.31% hits; in the data active = inhibition above about 13%
Target sequence (Q9UBB5 whole entry, looked up, the tested form may be a part): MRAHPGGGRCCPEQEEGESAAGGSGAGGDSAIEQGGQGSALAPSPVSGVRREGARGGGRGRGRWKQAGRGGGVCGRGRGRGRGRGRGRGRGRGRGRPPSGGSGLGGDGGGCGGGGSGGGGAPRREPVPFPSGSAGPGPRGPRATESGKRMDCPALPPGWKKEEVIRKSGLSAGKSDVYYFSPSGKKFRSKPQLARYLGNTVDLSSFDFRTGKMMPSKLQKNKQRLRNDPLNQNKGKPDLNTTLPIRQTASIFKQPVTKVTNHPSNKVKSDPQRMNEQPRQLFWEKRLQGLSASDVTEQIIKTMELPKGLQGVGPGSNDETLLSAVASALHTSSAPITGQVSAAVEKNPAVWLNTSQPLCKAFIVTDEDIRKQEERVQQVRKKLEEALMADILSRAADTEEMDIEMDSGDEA
UHRF1 MBD2 ctr: UHRF1 methylated DNA binding inhibitors, primary screen, counter-screen for MBD2 inhibitor project, biochemical, TR-FRET, human UHRF1, single concentration. UHRF1 binding to methylated oligo. inhibition, % at 4.4 µM. AID 687016, 2013. 370,000 compounds, 0.75% hits; in the data active = inhibition above about 21%;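 also: UHRF1 SRA domain binding a hemimethylated CpG hairpin DNA probe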
PLCb3 inh: human PLC-beta3 inhibitors, primary screen, biochemical, fluorescence; 1-phosphatidylinositol 4,5-bisphosphate phosphodiesterase beta-3 (Homo sapiens), Q01970; Purified PLC-beta3, fluorogenic substrate; inhibition, % at 12.2 µM; 370,000 compounds, 0.18% hits; in the data active = inhibition above about 11%
IN multimer act: HIV-1 IN multimer formation enhancers, counter-screen for LEDGF/p75 integration inhibitor project, biochemical, TR-FRET; activation, % at 7.7 µM; 2,000 compounds, 17% hits; TR-FRET HIV-1 integrase multimerization; shares compounds with LEDGF integ inh; in the data active = activation above about 8.9%
TR-FRET interf: TR-FRET optical interference artefacts, confirmation, artefact control for LEDGF/p75-dependent integration inhibitor project, biochemical, HIV-1 IN multimerization; TR-FRET optical interference counterscreen; 2,000 tested, under 10 active; inhibition, % at 7.7 µM; shares compounds with LEDGF integ inh; AID 1053135, 2014;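 active = inhibition above the mean over all tested compounds plus 3 SD, which no compound reached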
LEDGF integ conf: inhibitors of HIV-1 IN-LEDGF/p75 DNA integration, confirmation, biochemical, TR-FRET; TR-FRET LEDGF/p75-dependent HIV-1 integration; inhibition, % at 3.7 µM; shares compounds with LEDGF integ inh; 2,000 compounds, 36% hits; in the data active = inhibition above about 14%
Of the large screens only hits and unclear results are named; the others gave an inactive call (follow-up assays come after a bar, where shown). The list is not random: actives were taken first. Their share in the collection is about 2.4%.

COc1ccc(S[C@]2(C(=O)N3CCCC3)CC(=O)N(S(=O)(=O)c3ccc(F)cc3)[C@@H]2c2ccc(OC)cc2)cc1	none
N#Cc1nc(-c2ccccc2F)oc1NCc1ccccc1	LEDGF integ inh 14 | IN multimer act inactive | TR-FRET interf inactive | LEDGF integ conf inactive
Cc1ccc(-c2csc(NS(=O)(=O)c3cccc(F)c3)n2)o1	LEDGF integ inh 15.8 | IN multimer act 9.0 | TR-FRET interf inactive | LEDGF integ conf 15.2
COc1ccc(N=C2SC(CC(=O)Nc3ccccc3F)C(=O)N2Cc2ccco2)cc1 (stereo not drawn)	none
Nc1nc(SCc2nc(-c3ccccc3)no2)[nH]c(=O)c1-c1ccccc1	none
O=C(O)CCN1C(=O)/C(=C/c2ccc(-c3nc4ccccc4s3)o2)SC1=S	LEDGF integ inh 17 | IN multimer act inactive | TR-FRET interf inactive | LEDGF integ conf 16
O=Cc1coc2ccc3ccccc3c2c1=O	LEDGF integ inh 16 | IN multimer act inactive | TR-FRET interf inactive | LEDGF integ conf 54
NS(=O)(=O)c1cccc(NC(=O)c2cccc(-c3ccc(O)cc3)c2)c1	LEDGF integ inh 18 | IN multimer act inactive | TR-FRET interf inactive | LEDGF integ conf inactive
Cc1nn(CCCC(=O)Nc2sc3c(c2C#N)CCC3)c(C)c1[N+](=O)[O-]	LEDGF integ inh 18.3 | IN multimer act inactive | TR-FRET interf inactive | LEDGF integ conf inactive
CN1C(=O)C[C@@](C#N)(C(=O)NCCc2ccccc2)[C@H]1c1ccccc1	none
CN(C)c1ccc2nc3ccc(=O)cc-3sc2c1	LEDGF integ inh 73.2, UHRF1 MBD2 ctr 54.9 | IN multimer act 85.3 | TR-FRET interf inactive | LEDGF integ conf 81.7
Cc1ccc(-c2cc(C(=O)NN=Cc3sccc3C)[nH]n2)cc1C	none
COc1ccc(CCNC(=O)Nc2ccc3c(c2)[C@]2(CC(=O)N(CC(C)C)C2c2ccccc2)C(=O)N3C)cc1OC (stereo partly drawn)	none
Cc1ccc(C)c(-n2c3nc(=O)[nH]c(=O)c-3cc3cc([N+](=O)[O-])ccc32)c1	LEDGF integ inh 21 | IN multimer act inactive | TR-FRET interf inactive | LEDGF integ conf 21
CCCc1nc2ccc(C)cn2c1Cc1ccc(C)cc1	LEDGF integ inh 13.9, UHRF1 MBD2 ctr 20.7 | IN multimer act inactive | TR-FRET interf inactive | LEDGF integ conf inactive
CCOC(=O)NC1(NC2CCCCC2)Oc2ccccc2O1	LEDGF integ inh 22 | IN multimer act inactive | TR-FRET interf inactive | LEDGF integ conf inactive
O=C(Nc1cccnc1)c1cc(-c2cc(Cl)ccc2O)n[nH]1	none
S=C(Nc1ccc2nsnc2c1)N1CCCCC1	LEDGF integ inh 16.7 | IN multimer act inactive | TR-FRET interf inactive | LEDGF integ conf inactive
COc1ccc([N+](=O)[O-])cc1N1C(=O)c2cccnc2C1=O	none
Cn1c(CNc2ccc(O)cc2)nc2ccccc21	LEDGF integ inh 16 | IN multimer act inactive | TR-FRET interf inactive | LEDGF integ conf inactive
COC(=O)c1cc(C(c2ccccc2O)C2CCCO2)n2cccc(C(C)(C)C)c12 (stereo not drawn)	none
Cc1cc(NS(=O)(=O)c2ccc(NC(=O)Cc3ccccc3)cc2)no1	none
C=CCSc1nc(N)c(NC(=O)c2ccco2)c(=O)[nH]1	none
CCS(=O)(=O)N1CCC(C(=O)Oc2ccccc2OC)CC1	LEDGF integ inh 21.7 | IN multimer act inactive | TR-FRET interf inactive | LEDGF integ conf inactive
CC(C)C(=O)Nc1ccc2c(c1)nc(CCN1CCN(C)CC1)n2C	LEDGF integ inh 13.4 | IN multimer act inactive | TR-FRET interf inactive | LEDGF integ conf inactive
COC(=O)[C@]12C[C@H](CC(=O)NCCCCc3ccccc3)C(=O)N(Cc3ccco3)C1=C[C@H](C1CCCC1)O[C@@H]2C	none
CC(=O)Nc1ccc(S(=O)(=O)N2CCN(C(=O)C3COc4ccccc4O3)CC2)cc1 (stereo not drawn)	none
CN(C)S(=O)(=O)c1cc(NC(=O)COC(=O)CCc2ccccc2)ccc1Cl	none
COC1=C(N)C(=O)c2nc(C)ccc2C1=O	LEDGF integ inh 20.0 | IN multimer act inactive | TR-FRET interf inactive | LEDGF integ conf 44.4
O=C(CN1CCN(S(=O)(=O)c2ccc(Cl)cc2)CC1)NC1CC1	LEDGF integ inh 33.9 | IN multimer act inactive | TR-FRET interf inactive | LEDGF integ conf inactive
CN(C)c1ccc(N/C=C/C(=O)c2ccccc2)cc1	LEDGF integ inh 15 | IN multimer act inactive | TR-FRET interf inactive | LEDGF integ conf inactive
COc1ccc(-c2cnc(N)n2CC2CCCO2)cc1 (stereo not drawn)	LEDGF integ inh 27.6 | IN multimer act inactive | TR-FRET interf inactive | LEDGF integ conf inactive
Cc1ccc(NC(=O)c2ccc(F)cc2)cc1S(=O)(=O)N1CCCCCC1	none
COc1ccc(S(=O)(=O)N2CCOCC2)cc1NC(=O)CSc1n[nH]c(=O)n1C1CC1	LEDGF integ inh 71 | IN multimer act inactive | TR-FRET interf inactive | LEDGF integ conf inactive
COC(=O)CSc1nnc(-c2ccc(NS(=O)(=O)c3ccc(C)c(C)c3)cc2)o1	none
c1ccc(-c2cnc(SCCN3CCOCC3)n2CC2CCCO2)cc1 (stereo not drawn)	none
O=C(Nc1nc(Cc2ccccc2)c(Cc2ccccc2)n1Cc1ccccc1)c1ccccc1	none
CC1(C)CC(=O)C=C(Nc2ccccc2NC(=O)c2ccc(F)cc2F)C1	none
CC1(C(=O)NC2CCCC2)CCC(=O)N1Cc1ccccc1 (stereo not drawn)	none
CN(C)c1ccc(N/C=C/C(=O)C(C)(C)C)cc1	LEDGF integ inh 25 | IN multimer act 12 | TR-FRET interf inactive | LEDGF integ conf inactive
CC(=O)c1ccc(NC(=O)CSc2nnc(-c3ccco3)c(-c3ccco3)n2)cc1	LEDGF integ inh 34.5 | IN multimer act 12.2 | TR-FRET interf inactive | LEDGF integ conf 45.1
